Assay outcomes as filed in PubChem.
Shown are actives, neighbours in structure and some others; about 2.4% of the full set was active somewhere.
STAT3 blocker = reduces IL-6 driven STAT3 reporter signal; U3A cells, IL-6 STAT3-luciferase reporter, luminescence; host cell line lacks STAT1; inhibition, % at 5.5 µM; hit rate 0.89% among 190,000; AID 862;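 active means inhibition above the mean inhibition across all screened compounds plus 3 SD, cut at about 44% in these data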;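 further: 0% = DMSO only wells and 100% = 100 µM nifuroxazide control wells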
HSF1 inhib = HSF1 inhibition; NIH3T3-HGL HSE-luciferase, MG132-induced, luminescence 8 h; stronger effect = lower value; activity change, negative = inhibition, % at 7.5 µM (by protocol); hit rate 0.77% among 300,000; AID 2098;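 active means more than half of replicate wells show activity change below -50%, luminescence cut by over half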;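 further: luciferase reports HSF-1 transcriptional activity via heat shock element; 0% = median of DMSO wells and -100% = zero luminescence signal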
PPC-1+TRAIL kill = PPC-1 cancer cell killing with TRAIL present; PPC-1 cells + TRAIL, ATPLite viability luminescence; cell killing (% activity), % at 4 µM or 5 µM; hit rate 0.41% among 220,000; AID 1443;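 active means cell killing above 50% in the first pass at 4 µM, then a duplicate retest at 5 µM averaging 50% or more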;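 further: plate controls were cells with TRAIL plus DMSO for no effect and medium-only wells lacking cells for full effect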
HSP90 inh = blocks HSP90-mediated luciferase refolding in reticulocyte lysate; inhibition, % at 5.6 µM; Rabbit reticulocyte lysate, luciferase refolding luminescence, 3 h; hit rate 0.91% among 290,000;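 active means inhibition above the screen-wide mean plus 3 SD, computed separately per campaign, cut at about 16% in these data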;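 further: 0% = DMSO wells and 100% = 60 µM geldanamycin wells; inhibitors lower the luminescence because luciferase stays unfolded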
STAT1 inh = reduces IFN-gamma driven STAT1 reporter signal; NIH 3T3 STAT1-luciferase reporter, luminescence; inhibition, % at 5.5 µM; hit rate 0.35% among 200,000;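 active means inhibition above a set limit, the mean inhibition across all tested compounds plus 3 SD, cut at about 34% in these data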;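 further: 0% = IFN-gamma with DMSO and 100% = IFN-gamma with 300 µM nifuroxazide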
TRAIL sens C8 = caspase-8 TRAIL sensitization | NB7+C8 cells + TRAIL, ATPlite viability luminescence | inhibition (viability loss, TRAIL sensitization), % at 10 µM | hit rate 1% among 360,000;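 active means compounds causing at least 50% loss of cell viability in the single-dose screen, relative to plate controls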
HSP90 confirm = confirmation of HSP90 inhibitors. inhibition, % at 5.9 µM. hit rate 64% among 2,300. shares compounds with HSP90 inh. AID 1846. rabbit reticulocyte lysate, luciferase refolding luminescence, 3 h; in the data active means inhibition above about 18%;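 further: 0% = vehicle wells and 100% = reference inhibitor wells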
luciferase ctr = firefly luciferase inhibition, HSP90 counter-screen; shares compounds with HSP90 inh; purified native firefly luciferase, luminescence; inhibition, % at 5.9 µM; hit rate 48% among 2,300; AID 1847;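 active means inhibition above the mean inhibition of all tested sample wells plus 3 SD, cut at about 10% in these data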;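 further: 0% = DMSO with luciferase and 100% = wells lacking luciferase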
Target sequence (P08659 whole entry, looked up): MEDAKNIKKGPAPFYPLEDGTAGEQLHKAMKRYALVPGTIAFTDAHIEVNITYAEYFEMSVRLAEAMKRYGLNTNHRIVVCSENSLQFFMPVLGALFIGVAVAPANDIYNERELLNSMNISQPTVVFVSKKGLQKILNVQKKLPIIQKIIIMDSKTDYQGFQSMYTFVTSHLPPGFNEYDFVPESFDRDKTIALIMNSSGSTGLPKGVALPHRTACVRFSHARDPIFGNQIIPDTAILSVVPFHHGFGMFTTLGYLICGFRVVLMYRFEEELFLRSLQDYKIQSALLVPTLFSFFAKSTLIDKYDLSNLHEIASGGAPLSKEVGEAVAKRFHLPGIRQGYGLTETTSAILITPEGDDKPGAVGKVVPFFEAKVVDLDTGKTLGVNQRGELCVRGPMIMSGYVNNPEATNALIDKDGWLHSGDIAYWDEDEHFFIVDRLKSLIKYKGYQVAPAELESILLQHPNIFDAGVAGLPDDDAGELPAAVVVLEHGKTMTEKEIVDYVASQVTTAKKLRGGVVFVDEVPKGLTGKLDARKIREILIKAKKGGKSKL
An asterisk follows results filed as active.

How did O=C(/C=C/Nc1ccc(F)c(F)c1)c1ccc(Br)cc1 do in these assays?
STAT3 blocker: 2; HSF1 inhib: 30; PPC-1+TRAIL kill: 6; HSP90 inh: 5; STAT1 inh: -44; TRAIL sens C8: 15

How did C=CCOc1c(CNc2cccc(C(=O)O)c2)cccc1OC do in these assays?
STAT3 blocker: -14; HSF1 inhib: -10; PPC-1+TRAIL kill: 13; HSP90 inh: 45*; STAT1 inh: -49; TRAIL sens C8: 10; HSP90 confirm: 53*; luciferase ctr: -18

How did Cc1c(/C(O)=C2/C(=O)C(=O)N(Cc3cccnc3)C2c2cccs2)cnn1-c1ccccc1 (stereo not given) do in these assays?
STAT3 blocker: 24; HSF1 inhib: -64*; PPC-1+TRAIL kill: 44; HSP90 inh: 55*; STAT1 inh: -44; TRAIL sens C8: 6; HSP90 confirm: 55*; luciferase ctr: 53*

What do the screens show for `Cn1c(Nc2ccc(Cl)cc2F)nc2cc(-c3ccccc3)sc2c1=O`?
TRAIL sens C8: -2

How did CC1=C(C(=O)N2CCCCCC2)CC(CC(=O)NCCc2ccccn2)C(=O)N1Cc1ccc(F)cc1 (stereo not given) do in these assays?
TRAIL sens C8: -13

Results for Cc1ccc(NC(=S)Nc2cccc3ccccc23)cc1F ?
HSF1 inhib: -55*; HSP90 inh: 19*; TRAIL sens C8: 14; HSP90 confirm: 30*; luciferase ctr: -11

What do the screens show for `O=C(C(c1ccccc1)c1ccccc1)N1CCOCC1`?
STAT3 blocker: 7; HSF1 inhib: -5; PPC-1+TRAIL kill: 2; HSP90 inh: 47*; STAT1 inh: -3; TRAIL sens C8: -24; HSP90 confirm: -4; luciferase ctr: -7

How did COc1cccc(N=c2oc3ccccc3cc2-c2nc3ccccc3[nH]2)c1 do in these assays?
STAT3 blocker: -47; HSF1 inhib: 25; PPC-1+TRAIL kill: 44; HSP90 inh: 24*; STAT1 inh: -51; TRAIL sens C8: 38; HSP90 confirm: -2; luciferase ctr: -13

Results for CC(C)(C)c1ccc(-c2nc3cc(N)ccc3o2)cc1 ?
HSF1 inhib: -45; HSP90 inh: 31*; TRAIL sens C8: 72*; HSP90 confirm: 42*; luciferase ctr: 45*

What do the screens show for `CC(C)(C)c1ccc(OCc2ccc(C(=O)Nc3cccnc3)o2)cc1`?
HSF1 inhib: 31; HSP90 inh: 26*; TRAIL sens C8: 39; HSP90 confirm: 23*; luciferase ctr: -6

How did Cc1ccc(-c2nc3nc4ccccc4nc3n2Cc2ccco2)cc1 do in these assays?
STAT3 blocker: 35; HSF1 inhib: 15; PPC-1+TRAIL kill: 27; HSP90 inh: 47*; STAT1 inh: -27; TRAIL sens C8: 16; HSP90 confirm: 20*; luciferase ctr: 0

Results for Cc1ccc2nc3n(c(=O)c2c1)-c1ncccc1C(=O)NC3Cc1ccc(O)cc1 (stereo not given) ?
TRAIL sens C8: -1

What do the screens show for `Cc1cccc(C)c1-n1nnnc1C(c1ccnc2ccccc12)N1CCN(C(=O)OC(C)(C)C)CC1` (stereo not given)?
TRAIL sens C8: 11

Results for CC(=O)Oc1cc(OC(C)=O)c2c(C)cc(=O)oc2c1 ?
STAT3 blocker: -1; HSF1 inhib: -14; PPC-1+TRAIL kill: 8; HSP90 inh: 21*; STAT1 inh: -6; TRAIL sens C8: -10; HSP90 confirm: -2; luciferase ctr: -4

What do the screens show for `O=C1Nc2ccccc2C12OCCS2` (stereo not given)?
HSF1 inhib: 0; PPC-1+TRAIL kill: 5

What do the screens show for `CCN(CC)C(=O)c1cccc(-c2csc(C(C)(O)c3ccc(F)c(F)c3)n2)c1` (stereo not given)?
TRAIL sens C8: 9

What do the screens show for `CC(C)(C)c1ccc(C(=O)O/N=C(\N)c2ccccc2)cc1`?
HSF1 inhib: -93*; HSP90 inh: 69*; TRAIL sens C8: 93*; HSP90 confirm: 25*; luciferase ctr: 20*

How did CCOc1ccc2nc(NC(=O)CSc3cn[nH]n3)sc2c1 do in these assays?
HSF1 inhib: 17; HSP90 inh: 19*; TRAIL sens C8: 31; HSP90 confirm: 25*; luciferase ctr: 14*

What do the screens show for `Cc1cccc(N(C(=O)CNC(=O)c2ccco2)C(C(=O)NC2CCCCC2)c2cccnc2)c1` (stereo not given)?
HSF1 inhib: -9; HSP90 inh: -4; TRAIL sens C8: 0

Results for COc1ccc(-c2cc(C(=O)N3CCOCC3)c3ccccc3n2)cc1OC ?
HSF1 inhib: 0; TRAIL sens C8: -3

How did Cn1ccnc1SCc1cn2cc(Br)ccc2n1 do in these assays?
STAT3 blocker: 43; HSF1 inhib: 7; PPC-1+TRAIL kill: 12; HSP90 inh: 18*; STAT1 inh: -18; TRAIL sens C8: 18; HSP90 confirm: 40*; luciferase ctr: 34*

How did Cc1c(C(=O)Nc2ccccc2)sc2ncn(CC(=O)N3CCCCC3)c(=O)c12 do in these assays?
HSF1 inhib: -4; HSP90 inh: 1; TRAIL sens C8: 15

What do the screens show for `COc1ccc(C(=O)O/N=C(\N)Cc2ccc(Cl)c(Cl)c2)cc1OC`?
STAT3 blocker: 9; HSF1 inhib: -9; PPC-1+TRAIL kill: 0; HSP90 inh: 6; STAT1 inh: -5; TRAIL sens C8: 25

Results for CCOC(=O)c1snc(C(=O)NC2CCCCC2)c1N ?
STAT3 blocker: -9; HSF1 inhib: 32; PPC-1+TRAIL kill: 1; HSP90 inh: -3; STAT1 inh: -18; TRAIL sens C8: 12

How did O=C(CSc1nc2[nH]ncc2c(=O)[nH]1)Nc1cc(C(F)(F)F)ccc1Cl do in these assays?
TRAIL sens C8: -1

Results for Cc1nc(NC(=O)c2ccccc2)sc1-c1csc(Nc2cccc(F)c2)n1 ?
STAT3 blocker: 13; HSF1 inhib: 3; PPC-1+TRAIL kill: 14; HSP90 inh: 37*; STAT1 inh: -22; HSP90 confirm: 28*; luciferase ctr: -19

Results for COc1ccccc1C(=O)Nc1ccc(N2CCN(C(C)=O)CC2)cc1 ?
STAT3 blocker: 25; HSF1 inhib: 2; PPC-1+TRAIL kill: 15; HSP90 inh: -4; STAT1 inh: -8; TRAIL sens C8: 3

How did COCCn1c(C)cc(C2=NNC(=Nc3ccccc3F)SC2)c1C do in these assays?
STAT3 blocker: 94*; HSF1 inhib: -89*; PPC-1+TRAIL kill: 37; HSP90 inh: 77*; STAT1 inh: 73*; TRAIL sens C8: -5; HSP90 confirm: 62*; luciferase ctr: 55*
